Records with an inconclusive call do not appear. Activity calls are given as the source filed them. Calls follow the shape of the dose curve; as a rule, active = well fitted curve in the direction sought with a large enough effect; inconclusive = small, poorly fitted or top-dose-only effect, or another doubt; inactive = no such curve, though single readings can be large; an effect the other way counts as inactive or inconclusive.
What was measured:
[1] = Quantitative High-Throughput drug screen in 47 multiple myeloma cell lines against the NCATS MIPE library collection: KMS12BM_JCRB cell viability assay (AID 1918971); also: nearly all actives have a fitted effect of over 35% in size; also: potency is read from the fitted curve at half-maximal effect
Outline: (§1)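 Steps: seed 500 cells per well; pin-transfer MIPE 4.0 library; incubate 48 h at 37C, 5% CO2, humidified; add CellTiter-Glo, 5 min room temperature; read luminescence.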

[2] = Quantitative High-Throughput drug screen in 47 multiple myeloma cell lines against the NCATS MIPE library collection: KMS12PE_JCRB cell viability assay (AID 1918972); also: nearly all actives have a fitted effect of over 30% in size; also: potency is read from the fitted curve at half-maximal effect
Outline: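 CellTiter-Glo ATP luminescence gave viability after 48 h compound treatment at 37C of 500 multiple myeloma cells per well. Normalisation used DMSO-only wells as 100% and media-only wells as 0% viability; primary qHTS of approved and investigational drugs.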

[3] = Quantitative High-Throughput drug screen in 47 multiple myeloma cell lines against the NCATS MIPE library collection: KMS26_JCRB cell viability assay (AID 1918975); also: nearly all actives have a fitted effect of over 45% in size; also: potency is read from the fitted curve at half-maximal effect
Outline: as §1

[4] = Quantitative High-Throughput drug screen in 47 multiple myeloma cell lines against the NCATS MIPE library collection: NCIH929_DSMZ cell viability assay (AID 1918978); also: nearly all actives have a fitted effect of over 35% in size; also: potency is read from the fitted curve at half-maximal effect
Outline: (§2)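 ATP-based CellTiter-Glo luminescence after 48 h drug exposure (37 °C, 5% CO2) of 500 myeloma cells per well. DMSO-only wells set 100% viability, media-only wells 0%; MIPE 4.0 library added by pin tool.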

[5] = Quantitative High-Throughput drug screen in 47 multiple myeloma cell lines against the NCATS MIPE library collection: OCIMY1_PLB cell viability assay (AID 1918979); also: nearly all actives have a fitted effect of over 35% in size; also: potency is read from the fitted curve at half-maximal effect
Outline: as §2

[6] = Quantitative High-Throughput drug screen in 47 multiple myeloma cell lines against the NCATS MIPE library collection: MM1S_ATCC cell viability assay (AID 1918980); also: nearly all actives have a fitted effect of over 45% in size; also: potency is read from the fitted curve at half-maximal effect
Outline: as §2

[7] = Quantitative High-Throughput drug screen in 47 multiple myeloma cell lines against the NCATS MIPE library collection: KMS28PE_JCRB cell viability assay (AID 1918983); also: nearly all actives have a fitted effect of over 35% in size; also: potency is read from the fitted curve at half-maximal effect
Outline: as §2

[8] = Quantitative High-Throughput drug screen in 47 multiple myeloma cell lines against the NCATS MIPE library collection: L363_DSMZ cell viability assay (AID 1918984); also: nearly all actives have a fitted effect of over 40% in size
Outline: as §2

[9] = Quantitative High-Throughput drug screen in 47 multiple myeloma cell lines against the NCATS MIPE library collection: KMS34_JCRB cell viability assay (AID 1918985); also: nearly all actives have a fitted effect of over 40% in size; also: potency is read from the fitted curve at half-maximal effect
Outline: as §2

[10] = Quantitative High-Throughput drug screen in 47 multiple myeloma cell lines against the NCATS MIPE library collection: OCIMY5_PLB cell viability assay (AID 1918988); also: potency is read from the fitted curve at half-maximal effect; nearly all actives have a fitted effect of over 65% in size
Outline: as §2

[11] = Quantitative High-Throughput drug screen in 47 multiple myeloma cell lines against the NCATS MIPE library collection: KMS27_JCRB cell viability assay (AID 1918970); also: nearly all actives have a fitted effect of over 30% in size; also: potency is read from the fitted curve at half-maximal effect
Outline: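 CellTiter-Glo luminescence after 48 h drug exposure at 37 °C; 500 cells/well, 1536-well format, pin-tool compound addition; DMSO = 100%, media-only = 0% viability.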

[12] = Quantitative High-Throughput drug screen in 47 multiple myeloma cell lines against the NCATS MIPE library collection: KMS20_JCRB cell viability assay (AID 1918973); also: nearly all actives have a fitted effect of over 45% in size; also: potency is read from the fitted curve at half-maximal effect
Outline: (§3)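 CellTiter-Glo luminescence (ATP) after 48 h compound exposure, 37C/5% CO2; 500 cells/well; MIPE 4.0 approved/investigational drugs pinned in; DMSO = 100%, media only = 0% viability.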

[13] = Quantitative High-Throughput drug screen in 47 multiple myeloma cell lines against the NCATS MIPE library collection: MOLP8_DSMZ cell viability assay (AID 1918977); also: nearly all actives have a fitted effect of over 45% in size; also: potency is read from the fitted curve at half-maximal effect
Outline: as §2

[14] = Quantitative High-Throughput drug screen in 47 multiple myeloma cell lines against the NCATS MIPE library collection: MM1R_ATCC cell viability assay (AID 1918981); also: nearly all actives have a fitted effect of over 35% in size; also: potency is read from the fitted curve at half-maximal effect
Outline: as §2

[15] = Quantitative High-Throughput drug screen in 47 multiple myeloma cell lines against the NCATS MIPE library collection: OCIMY7_PLB cell viability assay (AID 1918987); details: OCI-MY7 myeloma viability, CellTiter-Glo ATP, 48 h; viability (% of DMSO): at 45.8 µM (top of the series); also: nearly all actives have a fitted effect of over 65% in size; also: potency is read from the fitted curve at half-maximal effect
Outline: as §2

[16] = Quantitative High-Throughput drug screen in 47 multiple myeloma cell lines against the NCATS MIPE library collection: LP1_DSMZ cell viability assay (AID 1918982); also: nearly all actives have a fitted effect of over 35% in size; also: potency is read from the fitted curve at half-maximal effect
Outline: as §2

[17] = Quantitative High-Throughput drug screen in 47 multiple myeloma cell lines against the NCATS MIPE library collection: MMM1_PLB cell viability assay (AID 1918976)
Outline: as §2

[18] = Quantitative High-Throughput drug screen in 47 multiple myeloma cell lines against the NCATS MIPE library collection: KMS21BM_JCRB cell viability assay (AID 1918974); details: ATP luminescence, 48 h; viability: at 45.8 µM (top of the series) unless noted
Outline: as §3

O=c1c(-c2ccc(O)cc2)coc2cc(O[C@@H]3O[C@H](CO)[C@H](O)[C@H](O)[C@H]3O)ccc12
inactive: Potency [1] | Potency [2] | Potency [3] | Potency [4] | Potency [5] | Potency [6] | Potency [7] | Potency [8] | Potency [9]

COCCCCC(=NOCCN)c1ccc(C(F)(F)F)cc1
inactive: Potency [2] | Potency [5] | Potency [8]
active: Potency [1] 20.9 µM | Potency [6] 16.6 µM | Potency [9] 3.72 µM | Potency [10] 23.5 µM

C=CCc1ccc(O)c(-c2ccc(O)c(CC=C)c2)c1
active: Potency [11] 23.5 µM | Potency [2] 20.9 µM | Potency [12] 23.5 µM | Potency [6] 18.7 µM | Potency [10] 18.7 µM

Nc1ncnc2ccccc12
inactive: Potency [11] | Potency [13] | Potency [5] | Potency [14]
active: Potency [4] 26.4 µM | Potency [15] 14.8 µM | Potency [10] 26.4 µM

CC1(C)Cc2c(sc(NC(=S)NC(=O)c3ccccc3)c2C(=O)O)CO1
inactive: Potency [5] | Potency [14] | Potency [16] | Potency [7] | Potency [9]
active: Potency [6] 18.7 µM

N#C[C@H]1C[C@H]2C[C@@H]2N1C(=O)[C@@H](N)C12CC3CC(CC(O)(C3)C1)C2
active: Potency [17] 1.48 µM | Potency [6] 4.18 µM
inactive: Potency [11] | Potency [2] | Potency [4] | Potency [7] | Potency [8] | Potency [9]

Cc1ccc(/C=N/NC(=O)c2ccccc2Oc2ccccc2)o1
inactive: Potency [5] | Potency [8]
active: Potency [1] 23.5 µM | Potency [12] 16.6 µM | Potency [6] 18.7 µM | Potency [15] 16.6 µM | Potency [10] 16.6 µM

CCOC(CN1C(=O)[C@](CC(=O)Nc2ccc(C)cc2)(NC(=O)Nc2ccc(C)cc2)c2ccccc21)OCC
inactive: Potency [13] | Potency [16]
active: Potency [11] 26.4 µM | Potency [17] 23.5 µM | Potency [10] 26.4 µM

COc1ccc(Cc2nccc3cc(OC)c(OC)cc23)cc1OC
active: Potency [1] 16.6 µM | Potency [17] 23.5 µM | Potency [5] 18.7 µM | Potency [6] 23.5 µM | Potency [14] 23.5 µM | Potency [7] 8.33 µM | Potency [9] 3.72 µM | Potency [15] 18.7 µM | Potency [10] 16.6 µM
inactive: Potency [18] | Potency [4]

C[N+](C)(C)CC(=O)O
inactive: Potency [2] | Potency [4] | Potency [6] | Potency [14] | Potency [7] | Potency [8] | Potency [9] | Potency [15]

CC(C)n1nc(-c2ccc3oc(N)nc3c2)c2c(N)ncnc21
active: Potency [1] 0.0526 µM | Potency [3] 0.132 µM | Potency [17] 0.0026 µM | Potency [6] 0.0105 µM | Potency [7] 0.0023 µM | Potency [15] 2.64 µM | Potency [10] 4.69 µM

CC=CCC(C)C(O)C1C(=O)NC(CC)C(=O)N(C)CC(=O)N(C)C(CC(C)C)C(=O)NC(C(C)C)C(=O)N(C)C(CC(C)C)C(=O)NC(C)C(=O)NC(C)C(=O)N(C)C(CC(C)C)C(=O)N(C)C(CC(C)C)C(=O)N(C)C(C(C)C)C(=O)N1C (stereo not drawn)
inactive: Potency [6]

CC(C)[C@H](CO)Nc1nc(Nc2ccc(C(=O)O)c(Cl)c2)c2ncn(C(C)C)c2n1
active: Potency [17] 23.5 µM | Potency [4] 23.5 µM | Potency [7] 37.2 µM | Potency [15] 16.6 µM

COC1CCC(N(C(=O)C2CCC(C)CC2)c2cc(C3=CCCCC3)sc2C(=O)O)CC1 (stereo not drawn)
active: Potency [4] 23.5 µM | Potency [10] 11.8 µM
inactive: Potency [11] | Potency [2] | Potency [12] | Potency [18] | Potency [3] | Potency [6] | Potency [16] | Potency [8]

O=C1c2c(O)cc(O)cc2O[C@H](c2cc(O)c(O)c(O)c2)[C@H]1O
active: Potency [3] 20.9 µM | Potency [17] 10.5 µM | Potency [13] 18.7 µM | Potency [6] 20.9 µM | Potency [14] 23.5 µM | Potency [16] 20.9 µM | Potency [7] 20.9 µM | Potency [9] 11.8 µM | Potency [10] 13.2 µM
inactive: Potency [11] | Potency [2] | Potency [4]

N[C@@]1(C(=O)O)CS(=O)(=O)[C@H]2[C@H](C(=O)O)[C@H]21
inactive: Potency [13] | Potency [5] | Potency [9]
active: Potency [6] 3.72 µM

COc1cc(N2CCC(N3CCN(C)CC3)CC2)ccc1Nc1ncnc(Nc2ccccc2S(=O)(=O)C(C)C)n1
inactive: Potency [2] | Potency [18]
active: Potency [1] 23.5 µM

O=C(O)c1ccc(-c2c[nH]c3ncc(-c4ccccc4)cc23)cc1C1CCCC1
active: viability [18] 272% | Potency [9] 14.8 µM | Potency [15] 8.33 µM
inactive: Potency [2] | Potency [3] | Potency [13] | Potency [5] | Potency [16]

CC1CCC(C(=O)N(c2cc(C#CC(C)(C)C)sc2C(=O)O)C2CCC(O)CC2)CC1 (stereo not drawn)
active: Potency [15] 23.5 µM
inactive: Potency [11] | Potency [2] | Potency [6] | Potency [8]

COc1ccc2c3c1OC1C[C@@H](O)C=C[C@@]31CCN(C)C2 (stereo partly drawn)
active: Potency [4] 16.6 µM | Potency [6] 20.9 µM | Potency [15] 4.18 µM | Potency [10] 10.5 µM
inactive: Potency [11] | Potency [2] | Potency [5] | Potency [14] | Potency [16] | Potency [7] | Potency [9]

COc1ncc(-c2ccc3nccc(-c4ccnnc4)c3c2)cc1NS(=O)(=O)c1ccc(F)cc1F
active: Potency [1] 0.0662 µM | Potency [2] 0.0935 µM | Potency [3] 0.0526 µM | Potency [15] 0.166 µM | Potency [10] 1.48 µM

Reference: PubChem BioAssay (NCATS)
